The values that follow come from PubChem BioAssay.

The assay in a line: compound effects on hepatocellular carcinoma cell viability – HepG2, calcein-AM fluorescence, 48 h, basal, profiling panel (AID 1164). Also: test concentration not given here. The note with it: higher = more signal.
Take `C=CCOC(=O)[C@H]1[C@@H]2C(=O)O[C@@H](c3ccccc3)[C@@H](c3ccccc3)N2[C@@H](c2ccc(OCCOC(=O)[C@@H]3C[C@@H]4C(=O)N[C@@H](CCCCNC(C)=O)C(=O)N4[C@@H]3c3ccc(O)cc3)cc2)[C@]12C(=O)Nc1ccc(I)cc12`: the z-score was -0.786.
As for `O=c1n(-c2ccccc2)c(=O)n2n1CC(COc1ccccc1)=C([C@H](O)CCc1ccccc1)[C@@H]2CO`, the figure is 0.787; as for `CN(C)C(=O)[C@]1(CCS(=O)(=O)c2ccccc2)N=C(c2ccc(OCCCO)cc2)O[C@@H]1c1ccccc1N=[N+]=[N-]`, 0.591; as for `COC(=O)[C@@]1(Cc2ccccc2)[C@@H]2C(=CC(=O)[C@H]2CC(=O)C(=O)N(C)C)CN1C(=O)c1ccccc1`, 0.11.
With `CCOC(=O)C[C@H]1[C@H](OC(=O)Cc2ccc3c(c2)OCO3)[C@@H](NC(=O)Cc2ccc(OC)cc2)c2cc(OCCCO)ccc2N1C(=O)c1ccc2ccccc2n1` the figure was 1.37; with `CC1CC/C=C\[C@H]2OC34C=CCN(C(C)C)C(=O)[C@H]3N(CCCCCCO)C(=O)[C@@H]4C2C(=O)O1` (stereo partly specified), 0.25.
